Bioassay records from PubChem BioAssay.
Sampled rows, rich in hits. Any-hit rate of the full collection: about 15%.
Pf growth 48h: P. falciparum growth inhibition at 48 hours (one generation) | P. falciparum luciferase growth in erythrocytes, 48 h | Potency, µM (highest dose often 28.7 µM), most hits filed as inhibitors | 310,000 tested, 5.9% active
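Erythrocytes infected with P. falciparum carrying an integrated firefly luciferase reporter (2% hematocrit, 0.1% parasitemia final) were exposed to compounds in RPMI 1640 with 0.5% Albumax at 37 C, 5% CO2. Growth inhibition was scored as reduced luminescence.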
HCMV inh: human cytomegalovirus inhibition | HFF cells, HCMV-luciferase reporter, 72 h; stronger effect = lower value | activity change, negative = inhibition, % at 57.5 µM | 410,000 tested, 4.5% active | AID 1259415; in the data active = activity change below about -60%; inconclusive = no clear call, values can overlap the other calls; inactive = above about -39%
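Luciferase read-out from HCMV-luciferase-infected HFFs (MOI 1 PFU/cell) 72 h post infection at 37C; compounds added after 16 h cell attachment; activity normalized between buffer-only basal and Salinomycin (10uM) inhibitor controls.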
SARS PLP yeast: blocks SARS-CoV papain-like protease in a yeast assay. 330,000 tested, 0.19% active. S. cerevisiae expressing SARS-CoV PLpro, growth rescue. Potency, µM (top dose mostly 32.9 µM), most hits filed as activators; calls by dose curve; note: nearly all actives have a fitted effect of over 55% in size
HCV inhibitor: blocks hepatitis C virus | Potency, µM (top dose mostly 41.8 µM), most hits filed as inhibitors | Huh7.5.1 HCVcc-Cre infection, luciferase reporter, 44 h | 340,000 tested, 3.4% active | AID 651820
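HCVcc-Cre virus at an moi near 0.5 was added right after compound to cells cultured 4 h from seeding (1,000 cells/well). Luciferase activity was determined 44 h later, 15 min after substrate addition at RT.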
Pf growth 96h: P. falciparum growth inhibition at 96 hours. P. falciparum luciferase reporter growth, 96 h. Potency, µM (top dose mostly 28.7 µM), most hits filed as inhibitors. 320,000 tested, 6.9% active. AID 504834
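96 h incubation, 37 C, 5% CO2, of luciferase-reporter P. falciparum-infected RBCs (2% hematocrit, 0.05% parasitemia final) with test compounds; endpoint luminescence.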
Sm TGR block: S. mansoni TGR enzyme inhibition | Q962Y6 | purified TGR, DTNB reduction, TNB absorbance 405 nm | Potency, µM (top dose mostly 114 µM), most hits filed as inhibitors | 360,000 tested, 3% active; note: nearly all actives have a fitted effect of over 60% in size
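TGR 20 nM + NADPH 100 uM (dispensed conc.), cpd preinc 15 min RT; start with NADPH (500 uM addition) then DTNB (15 mM addition). Kinetic TNB absorbance, 405 nm filter. Four-parameter Hill fit across titration.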
Large screens that a line does not name were inactive; ! = a repeat was not active. Unless noted, calls come from the whole dose curve; as a rule, active = well fitted curve in the direction sought with a large enough effect; inconclusive = small, poorly fitted or top-dose-only effect, or another doubt; inactive = no such curve, though single readings can be large; an effect the other way counts as inactive or inconclusive.

Nc1cc(=O)nc(SCC(=O)Nc2ccccc2)n1-c1ccccc1	Pf growth 96h 1.85µM
CCn1c(SCC(=O)Nc2nc3c(s2)CCCC3)nnc1-c1ccccc1	Pf growth 48h 2.1µM (no result: HCV inhibitor)
CCOc1c2ccc(C(=O)NCCCCc3ccccc3)cc2nn1CC	HCV inhibitor 3.55µM
CN(C)CCCNC(=O)/C(=C\c1ccc(-c2cccc([N+](=O)[O-])c2)o1)NC(=O)c1ccccc1	Pf growth 48h inconclusive, HCMV inh -66, HCV inhibitor inconclusive (no result: Sm TGR block)
COc1cccc(CN2CCN(Cc3c(C)nn(C(C)C)c3C)CC2CCO)c1 (configuration not stated)	Pf growth 96h 10µM
CC(NC(=O)Nc1ccc(Cl)c(Cl)c1)C(c1ccccc1)N1CCOCC1 (configuration not stated)	Pf growth 48h inconclusive, HCMV inh -94.8, HCV inhibitor inconclusive, Pf growth 96h 5.22µM
Cc1ccc(S(=O)(=O)NC(=O)Nc2c(C)n(C)n(-c3ccccc3)c2=O)cc1	Pf growth 96h 12µM
CCOC(=O)c1cc(-c2ccccc2)sc1NC(=S)Nc1cc(C)ccn1	Pf growth 48h inconclusive, Pf growth 96h 13µM
O=c1[nH]nc(-c2ccc(OCc3ccc(Cl)cc3Cl)cc2)o1	none
CCOc1ccc(N2C(=O)CC(N3CCC(O)(c4ccc(Br)cc4)CC3)C2=O)cc1 (configuration not stated)	none (no result: Pf growth 48h, Pf growth 96h)
COC(=O)[C@@]1(Cc2ccc(F)cc2)[C@H]2c3cc(C(=O)N(C)C)n(Cc4ccc(OC(F)(F)F)cc4)c3C[C@H]2CN1C(=O)c1ccccc1	Pf growth 48h 1.9µM, Pf growth 96h 2.3µM
CCO[C@H]1OC(C(N)=O)=C[C@@H](c2csc3ccccc23)[C@@H]1CCCO	none
O=C(c1ccco1)n1c(=S)nc2ccccn21	Sm TGR block 50µM
O=C(Nc1nc(-c2cccc([N+](=O)[O-])c2)cs1)C(c1ccccc1)c1ccccc1	Pf growth 48h inconclusive
NC(=O)[C@@H]1CCCN1Cc1nc(Cc2ccccc2Cl)no1	Pf growth 96h 3.7µM
NC(COCc1ccccc1)c1csc(Nc2ccccn2)n1 (configuration not stated)	none (no result: Pf growth 48h, SARS PLP yeast, HCV inhibitor, Pf growth 96h, Sm TGR block)
Cc1cc(S(=O)(=O)NCCC2=CCCCC2)ccc1Br	none
O=C(NC1CCSC1)c1cccc(Cl)c1 (configuration not stated)	none
O=C(NCC1CCCO1)c1nc2c(nnn2Cc2ccccc2Cl)c(=O)[nH]1 (configuration not stated)	Pf growth 96h 13.1µM
Cc1ccc(S(=O)(=O)N2CCN(S(=O)(=O)c3ccccc3Br)C2=O)cc1	SARS PLP yeast inconclusive (no result: Pf growth 48h, Pf growth 96h, Sm TGR block)
O=C(CSC1=Nc2ccccc2C2=NC(CCC(=O)NC3CCCCC3)C(=O)N12)Nc1cccc(Cl)c1 (configuration not stated)	none (no result: Pf growth 48h, SARS PLP yeast, HCV inhibitor, Pf growth 96h)
Cc1c(O)nc(SCC(=O)Nc2cccc(C(F)(F)F)c2)n(-c2ccccc2)c1=O	HCMV inh -103.6, Pf growth 96h inconclusive
COc1ccc(C2C(C(=O)N3CCN(c4ccccn4)CC3)CC(=O)N2c2ccc(OC)cc2)cc1 (configuration not stated)	Pf growth 48h 4.7µM
CCOc1cc(C2C(C(=O)Nc3ccccc3)=C(C)Nc3ncnn32)cc(Br)c1O (configuration not stated)	Sm TGR block 45µM (no result: Pf growth 48h, SARS PLP yeast, HCV inhibitor, Pf growth 96h)
O=C(COC(=O)CCNS(=O)(=O)c1ccccc1)NC(=O)c1ccccc1	none
O=C(COC(=O)c1ccc(Cl)nc1)NNC(=O)c1ccc(Br)cc1	none
Cc1ccc(-n2ncc(C(=O)N3CCN(C(=O)c4ccco4)CC3)c2C2CCN(C(=O)OC(C)(C)C)CC2)cc1C	Pf growth 48h 4.7µM, Sm TGR block inconclusive
COCCN1C(=O)CS/C1=C(/C#N)C(=O)NCc1ccco1	Pf growth 48h inconclusive, HCMV inh -84
CCCCCOC(=O)c1cc(=O)[nH]c2ccccc12	none
Cc1[nH]n(-c2ccccc2)c(=O)c1C=Nc1cccc2cccnc12	Pf growth 48h inconclusive, HCMV inh -63.0, HCV inhibitor 3.55µM (no result: SARS PLP yeast)
CCOc1ccc(-c2nnc(-c3ccccc3)n2-c2ccccc2)cc1	Pf growth 96h inconclusive
Cc1ccc(Cc2c(C)nc3nc(SCC(=O)NCCN4CCCCCC4)nn3c2C)cc1	none (no result: Pf growth 48h, SARS PLP yeast, HCV inhibitor, Pf growth 96h, Sm TGR block)
C/C(N)=C(/C#N)C(=O)CSc1nnc(Nc2ccccc2)s1	none
CC(C)(C)[C@H]1CCC(=O)N([C@H](CSc2ccccc2)Cc2ccccc2)CC1	Pf growth 48h inconclusive, Pf growth 96h inconclusive
C/C(N)=C(/C#N)C(=O)CSc1nnc(Nc2ccccc2C)s1	HCV inhibitor inconclusive, Pf growth 96h 7.4µM
O=C(NCC(=O)N(CCc1ccccc1)C(C(=O)NC1CCCC1)c1cccnc1)c1ccco1 (configuration not stated)	Pf growth 48h 15µM (no result: HCMV inh)
COC(=O)[C@@H]1C[C@@]2(O)[C@@H](O)[C@@H](O)[C@@H](O)C[C@H]2N1Cc1cc(OC)cc(OC)c1	HCMV inh -100, HCV inhibitor 0.5µM
CC1=CC(C#N)(C#N)C(C#N)(C#N)C(c2ccccc2)N1 (configuration not stated)	Sm TGR block 22µM (no result: HCMV inh, HCV inhibitor)
CCCCOc1ccc(C(=O)NCC(=O)NC2CCN(Cc3ccccc3)CC2)cc1	Pf growth 48h inconclusive, HCV inhibitor inconclusive, Pf growth 96h inconclusive
O=C(NCCCO)c1ccc2nc(-c3ccco3)c(-c3ccco3)nc2c1	Sm TGR block 2.5µM
COc1ccc(NC(=O)CN2CCN(Cc3ccccc3)S2(=O)=O)c(OC)c1	none (no result: Pf growth 48h, SARS PLP yeast, HCV inhibitor, Pf growth 96h)
CC(/C=C/c1ccccc1)=N\NC(=O)c1ccncc1	none
CN(C)CCNC(=O)/C(=C/c1ccc(-c2ccc(Cl)cc2Cl)o1)NC(=O)c1ccccc1	Pf growth 48h 12µM, HCMV inh inconclusive, HCV inhibitor 10µM
O=C(NCc1cccs1)c1csc(COCCO)n1	none (no result: Pf growth 48h, SARS PLP yeast, HCV inhibitor, Pf growth 96h, Sm TGR block)
CC12CN(NC(=O)c3ccccc3F)C3(C#N)CC1CCC23C (configuration not stated)	HCMV inh -75, Pf growth 96h inconclusive
O=C(c1cccc([N+](=O)[O-])c1)N1CCN(c2ncccn2)CC1	none (no result: Pf growth 48h)
CNc1nc(-c2ccc3c(c2)CCN3C(=O)c2ccccc2F)cs1	Pf growth 48h inconclusive, HCV inhibitor 11.2µM
Cc1ccc(NC(=O)COc2coc(CN3c4ccccc4CC3C)cc2=O)c(C)c1 (configuration not stated)	Pf growth 48h inconclusive, HCV inhibitor inconclusive, Pf growth 96h inconclusive
C=CC[C@@H]1C=C[C@H](O/N=C/c2ccc(C(=O)N3[C@H](c4ccc(C)cc4)[C@@H](C)CC[C@H]3C(=O)OC)cc2)[C@@H](CO)O1	Pf growth 96h inconclusive (no result: HCMV inh)
